Screening data deposited in PubChem BioAssay by several laboratories.
This is a sample that favours compounds with a hit; in the whole collection about 6.6% have one here.
Mdm2 MdmX PPI – inhibitors of human Mdm2-MdmX association, primary screen, cell-based, luminescence, split luciferase, SaOS-2, uHTS; SaOS-2 split-luciferase Mdm2/MdmX complementation; inhibition, % at 8 µM; actives 3% (n = 330,000);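 active = inhibition of at least 50% at 8 µM in the primary screen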
Target sequence (O15151 whole entry, looked up): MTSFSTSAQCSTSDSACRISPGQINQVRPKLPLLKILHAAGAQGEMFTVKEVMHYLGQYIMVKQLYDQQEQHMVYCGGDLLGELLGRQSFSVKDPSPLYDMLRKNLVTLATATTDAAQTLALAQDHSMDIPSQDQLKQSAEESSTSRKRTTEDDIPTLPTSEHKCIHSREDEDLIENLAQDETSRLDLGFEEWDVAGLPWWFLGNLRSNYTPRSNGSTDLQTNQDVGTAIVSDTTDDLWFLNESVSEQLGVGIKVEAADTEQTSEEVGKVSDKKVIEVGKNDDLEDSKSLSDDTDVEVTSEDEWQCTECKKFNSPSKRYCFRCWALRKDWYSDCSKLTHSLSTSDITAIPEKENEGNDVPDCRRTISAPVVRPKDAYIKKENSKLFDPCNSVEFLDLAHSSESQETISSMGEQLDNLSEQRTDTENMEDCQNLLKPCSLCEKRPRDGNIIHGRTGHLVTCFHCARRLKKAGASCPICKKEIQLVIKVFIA
Target sequence (Q00987 whole entry, looked up): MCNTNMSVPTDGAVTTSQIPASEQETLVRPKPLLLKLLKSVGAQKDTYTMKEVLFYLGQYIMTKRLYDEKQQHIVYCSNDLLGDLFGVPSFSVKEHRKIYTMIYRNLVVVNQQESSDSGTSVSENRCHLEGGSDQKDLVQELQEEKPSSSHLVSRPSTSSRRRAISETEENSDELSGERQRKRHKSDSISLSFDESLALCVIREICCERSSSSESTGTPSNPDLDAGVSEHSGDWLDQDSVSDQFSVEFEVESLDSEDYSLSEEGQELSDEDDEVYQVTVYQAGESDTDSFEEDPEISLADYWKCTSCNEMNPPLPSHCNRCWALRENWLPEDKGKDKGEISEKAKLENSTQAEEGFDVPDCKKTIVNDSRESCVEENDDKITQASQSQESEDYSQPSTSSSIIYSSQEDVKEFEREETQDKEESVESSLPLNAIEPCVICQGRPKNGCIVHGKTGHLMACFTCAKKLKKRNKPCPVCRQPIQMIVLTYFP
Gli-Sufu antag – Gli-Sufu pathway antagonists, primary screen, luciferase luminescence, Sufu-KO-LIGHT cells, uHTS. Sufu-KO-LIGHT fibroblasts, Gli luciferase reporter luminescence. inhibition, % at 5 µM. actives 0.74% (n = 340,000);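 active = inhibition above about 55%, limit read from the data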
GRIN3A LBD mod – binders of NR3A ligand-binding domain, primary screen, biophysical, differential scanning fluorimetry, uHTS | Glutamate receptor ionotropic, NMDA 3A (GRIN3A) ligand-binding domain | NR3A LBD differential scanning fluorimetry, Tm shift; 0% = protein alone, 100% = glycine-bound protein | Tm shift relative to glycine control, % at 25 µM | actives 2.5% (n = 340,000);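 active = melting temperature shift of at least 10% of the positive control shift, at one fixed dose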
CSC inhib – cancer stem cell viability inhibitors, primary screen, luminescence; AID 2717, 2010; inhibition, % at 7.5 µM; cancer stem cell-like cells viability; actives 1.1% (n = 300,000); in the data active = inhibition above about 75%; tested in HMLE shEcad cells
Beta apoptosis – inhibitors of cytokine-induced beta cell apoptosis, primary screen, luminescence. INS-1E cytokine-induced death, ATP luminescence, 48 h; percent of positive-control rescue, neutral wells zero. protection from apoptosis, % (no concentration beside the values). actives 0.8% (n = 300,000). AID 435005, 2010;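 active = Every replicate reaches about 75%, or at least half do and their mean reaches it too, limit read from the data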;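 note: higher means more ATP so stronger rescue from cytokine killing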
MPTP block – mitochondrial permeability transition pore inhibitors, primary screen, biochemical, isolated mouse mitochondria, absorbance; inhibition, % at 10 µM; AID 602449, 2012; Ca2+ swelling absorbance, 30 min; actives 1.4% (n = 360,000);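 active = inhibition of 50% or more, scaled per plate between neutral and stimulator controls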
Mdm2 MdmX conf – Mdm2-MdmX complex disruptors, retested hits, confirmation, luminescence, single concentration; Mdm2-MdmX binding, luminescent assay; actives 55% (n = 10,000); inhibition, % at 8 µM; shares compounds with Mdm2 MdmX PPI; in the data active = inhibition above about 40%
FLuc counter – full-length luciferase signal inhibition, confirmation, counter-screen for Mdm2/MdmX interaction inhibitor project, cell-based, single concentration, SaOS-2 | shares compounds with Mdm2 MdmX PPI | SaOS-2 full-length luciferase counterscreen, luminescence | inhibition, % at 8 µM | actives 77% (n = 6,200) | AID 504607, 2011;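 active = mean inhibition at 8 µM reaching about 37%, which flags the compound as non-specific, limit read from the data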;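 note: p53-null SaOS-2 cells with luciferase driven by a doxycycline-inducible promoter; compound on cells about two nights before reading with doxycycline added after day one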
Of the large screens only hits and unclear results are named; the others gave an inactive call (follow-up assays come after a bar, where shown).

COc1cc(OC)cc(-c2c(-c3ccc(F)cc3)c3cc(-c4ccc(OC)nc4)ccc3n2C)c1	Mdm2 MdmX PPI 52 (no result: CSC inhib) | Mdm2 MdmX conf inactive
N/C(=N\OC(=O)c1ccoc1)c1ccc(Br)cc1	none
CC(C(=O)OCC(=O)N(C)C1(C#N)CCCCC1)N1C(=O)c2ccccc2C1=O (centres undefined)	none
Nc1nc(N2CCN(Cc3ccccc3)CC2)n[nH]1	none (no result: Beta apoptosis)
N/C(=N\OC(=O)c1ccc2ccccc2c1)c1ccc(Br)cc1	Mdm2 MdmX PPI 62, GRIN3A LBD mod 24 | Mdm2 MdmX conf 47 | FLuc counter 96
CN1CCN(c2ccc([N+](=O)[O-])cc2C(=O)c2ccc(Br)cc2)CC1	Mdm2 MdmX PPI 54 | Mdm2 MdmX conf 59 | FLuc counter 60
Cc1ccc(S(=O)(=O)NCC(c2ccco2)N2CCOCC2)cc1 (centres undefined)	none
COc1ccc(C(=O)Nc2ccc3c(c2)OCCO3)cc1Br	none (no result: CSC inhib, Beta apoptosis)
COc1cc(/C=C2\N=C(c3ccccc3)NNC2=O)cc(OC)c1OC	Mdm2 MdmX PPI 61 (no result: CSC inhib, Beta apoptosis) | Mdm2 MdmX conf 54 | FLuc counter 64
CC1(C)N=C(SCC(=O)Nc2ccc(Cl)cc2)C(c2ccc(Cl)cc2)=N1	Mdm2 MdmX PPI 56 | Mdm2 MdmX conf inactive
Cn1nnnc1Sc1ncnc2scc(-c3ccc[nH]3)c12	Mdm2 MdmX PPI 69 | Mdm2 MdmX conf 47 | FLuc counter inactive
COc1ccc(NC(=O)Nc2cccc3c2O[C@H](CN(C)S(=O)(=O)c2c(C)noc2C)[C@@H](C)CN([C@H](C)CO)C3=O)cc1	none
CCN1CCN(c2ccc(NC(=O)c3cccc(OCc4ccccc4)c3)cc2)CC1	none
O=C1[C@H]2[C@@H](c3ccc(F)cc3)N3C(=O)N(c4cccc(F)c4)C(=O)[C@@]3(Cc3ccccc3)[C@H]2C(=O)N1C1CCCCC1	none
CCCC/C=C1/CCC(CN(C)C)C1=O (centres undefined)	none (no result: Mdm2 MdmX PPI, CSC inhib, Beta apoptosis)
COc1cc(C(CC(=O)Nc2ccccn2)N2Cc3ccccc3C2=O)cc(OC)c1OC (centres undefined)	none
CC1(C)CC2CC(C)(CN2C(=O)c2cc(-c3ccccc3O)on2)C1 (centres undefined)	Mdm2 MdmX PPI 64.4 | Mdm2 MdmX conf inactive | FLuc counter 67.0
O=C(c1ccccc1N1CCOCC1)N1CCCC(Nc2ccc(F)cc2)C1 (centres undefined)	none
COc1ccc(/C=N/Nc2nnc(-c3ccccc3)c(=O)[nH]2)cc1	Mdm2 MdmX PPI 76 (no result: Beta apoptosis) | Mdm2 MdmX conf inactive
CCn1c(SCC#N)nc2ccccc2c1=O	none
C=C1CCC[C@]2(C)C[C@H]3OC(=O)C(CN(Cc4ccc(OC)c(OC)c4)CC(C)O)[C@H]3CC12 (some centres undefined)	Mdm2 MdmX PPI 67.7 | Mdm2 MdmX conf 48.0 | FLuc counter 39.8
C/C(=N/OC(=O)c1ccc(F)cc1)c1ccc(C)cc1	none
